In PubChem BioAssay (EPA / NIEHS):
Records with an inconclusive call do not appear. More than one record can exist for a structure, and the calls need not agree. Activity calls are given as the source filed them. How the source made its calls, unless noted: active means hit-call score of the fitted dose curve at least 0.9, where 1 is the maximum; inconclusive means response in the unintended direction; inactive means score below 0.9.

Columns and labels:
[1] = read-out: Transforming Growth Factor (TGFA), TGFA (gene 7039); test: LTEA_HepaRG_TGFA: Life Technologies and Expression Analysis (LTEA) Assay for Transforming Growth Factor (TGFA) using HepaRG (AID 2283532; active means hit-call score of the fitted dose curve at least 0.9, where 1 is the maximum; inactive means score below 0.9); settings: mRNA level, 48 h; actives raise or lower the signal
Method in brief: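 Differentiated HepaRG cells exposed 48 hours in serum-free induction medium, 0.5% DMSO vehicle, 8-point half-log series from 100 uM, in duplicate. TGFA mRNA by TaqMan qRT-PCR, normalised to ACTB, GAPDH, POLR2A; bidirectional fit versus DMSO.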

[2] = read-out: Transforming Growth Factor (TGFB1), TGFB1 (gene 7040); test: LTEA_HepaRG_TGFB1: Life Technologies and Expression Analysis (LTEA) Assay for Transforming Growth Factor (TGFB1) Transporter using HepaRG (AID 2283533; active means hit-call score of the fitted dose curve at least 0.9, where 1 is the maximum; inactive means score below 0.9); settings: mRNA level, 48 h; actives raise or lower the signal
Method in brief: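 qRT-PCR readout of TGFB1 transcript in HepaRG lysates, normalized to three housekeeping genes; gain or loss of signal fitted relative to 0.5% DMSO vehicle. Exposure: 48 h, 8-point curve from 100 uM, duplicate wells.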

TIMP1, TIMP1 (gene 7076) = test: LTEA_HepaRG_TIMP1: Life Technologies and Expression Analysis (LTEA) Assay for TIMP1 using HepaRG (AID 2283534; active means hit-call score of the fitted dose curve at least 0.9, where 1 is the maximum; inactive means score below 0.9;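 further: TaqMan qRT-PCR signal normalized to ACTB GAPDH and POLR2A housekeeping genes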); settings: mRNA level, 48 h; actives raise or lower the signal
Method in brief: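 HepaRG, 48 h exposure, 8-pt half-log series from 100 uM in 0.5% DMSO, duplicates; TIMP1 transcript by Fluidigm qRT-PCR, housekeeping-normalized; bidirectional curve fit vs DMSO baseline.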

[3] = read-out: Tumor necrosis factor receptor 1 (TNFRSF1A), TNFRSF1A (gene 7132); test: LTEA_HepaRG_TNFRSF1A: Life Technologies and Expression Analysis (LTEA) Assay for Tumor necrosis factor receptor 1 (TNFRSF1A) using HepaRG (AID 2283535; active means hit-call score of the fitted dose curve at least 0.9, where 1 is the maximum; inactive means score below 0.9); settings: mRNA level, 48 h; actives raise or lower the signal
Method in brief: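 HepaRG, 48 h plating then 48 h chemical exposure, serum-free induction media; 8-pt CRC from 100 uM, half-log, 0.5% DMSO vehicle, duplicates. Readout: TaqMan qRT-PCR (Fluidigm), housekeeping-gene normalized; bidirectional fit vs DMSO.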

[4] = read-out: Cellular tumor antigen p53 (Homo sapiens) (UniProt P04637); test: LTEA_HepaRG_TP53: Life Technologies and Expression Analysis (LTEA) Assay for Tumor Protein P53 (TP53) using HepaRG (AID 2283537; active means hit-call score of the fitted dose curve at least 0.9, where 1 is the maximum; inactive means score below 0.9); settings: mRNA level, 48 h; actives raise or lower the signal
Method in brief: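 Gain or loss of TP53 mRNA signal is scored relative to 0.5% DMSO after 48 h chemical treatment of HepaRG liver cells, tested in duplicate at eight half-log concentrations up to 100 uM.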

[5] = read-out: UDP glucuronosyltransferase (UGT1A1), UGT1A1 (gene 54658); test: LTEA_HepaRG_UGT1A1: Life Technologies and Expression Analysis (LTEA) Assay for UDP glucuronosyltransferase (UGT1A1) using HepaRG (AID 2283538; active means hit-call score of the fitted dose curve at least 0.9, where 1 is the maximum; inactive means score below 0.9); settings: mRNA level, 48 h; actives raise or lower the signal
Method in brief: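 HepaRG cells, 0.5% DMSO vehicle, 48 h exposure in serum-free induction medium to 8-point half-log series topping at 100 uM, in duplicate. UGT1A1 mRNA by Fluidigm qRT-PCR, normalized to ACTB/GAPDH/POLR2A; bidirectional fit versus DMSO.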

[6] = read-out: UDP glucuronosyltransferase (UGT1A6), UGT1A6 (gene 54578); test: LTEA_HepaRG_UGT1A6: Life Technologies and Expression Analysis (LTEA) Assay for UDP glucuronosyltransferase (UGT1A6) using HepaRG (AID 2283539; active means hit-call score of the fitted dose curve at least 0.9, where 1 is the maximum; inactive means score below 0.9); settings: mRNA level, 48 h; actives raise or lower the signal
Method in brief: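 qRT-PCR readout of UGT1A6 mRNA (normalized to ACTB/GAPDH/POLR2A) in differentiated HepaRG cells after 48 h chemical exposure; 8 concentrations, top 100 uM, half-log steps, 0.5% DMSO. Bidirectional curve fit relative to DMSO baseline.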

[7] = read-out: X-box binding protein 1 (XBP1), XBP1 (gene 7494); test: LTEA_HepaRG_XBP1: Life Technologies and Expression Analysis (LTEA) Assay for X-box binding protein 1 (XBP1) using HepaRG (AID 2283540; active means hit-call score of the fitted dose curve at least 0.9, where 1 is the maximum; inactive means score below 0.9); settings: mRNA level, 48 h; actives raise or lower the signal
Method in brief: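 HepaRG, 48 h exposure, 8-pt half-log CRC top 100 uM, 0.5% DMSO vehicle, duplicates. Readout: TaqMan qRT-PCR of XBP1 mRNA, housekeeping-normalised (ACTB/GAPDH/POLR2A); bidirectional fit vs DMSO baseline.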

[8] = LTEA_HepaRG_LDH_cytotoxicity: Cytotoxicity Assessment in the Life Technologies and Expression Analysis (LTEA) Assay (AID 2283563)
Method in brief: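 HepaRG (human liver line), 48 h exposure, 8-pt half-log series from 100 uM, 0.5% DMSO vehicle, duplicates. Read-out: LDH in spent medium. Positive-direction fit vs DMSO baseline.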

[9] = molecular target: Cellular tumor antigen p53 (Homo sapiens) (UniProt P04637); test: TOX21_p53_BLA_p3_ratio: Tox21 HCT-116 p53 Agonism Beta-lactamase Assay, Ratio, Phase 3 (AID 2283596)
Method in brief: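 HCT116 p53-bla cells (4000/well) given compound in DMSO (217-fold dilution) after 5 h, incubated 16 h at 37C. CCF4-AM substrate 2 h at room temperature; 460/530 nm emission ratio, gain fitted against DMSO.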

[10] = TOX21_p53_BLA_p4_viability: Viability Assessment in the Tox21 HCT-116 p53 Agonism Beta-lactamase Assay, Phase 4 (AID 2283597);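 further: hits lower the luminescence signal meaning cytotoxicity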
Method in brief: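 We seeded HCT116 p53 reporter cells at 4000/well and waited 5 h. We then added compounds in DMSO at a 217-fold dilution and incubated for 16 h. Viability was read as CellTiter-Glo luminescence after 30 min at RT.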

[11] = molecular target: Cellular tumor antigen p53 (Homo sapiens) (UniProt P04637); test: TOX21_p53_BLA_p5_ratio: Tox21 HCT-116 p53 Agonism Beta-lactamase Assay, Ratio, Phase 5 (AID 2283599)
Method in brief: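 HCT-116 p53-bla cells (4000/well) plated 5 h, dosed with compound (217-fold DMSO dilution) for 16 h at 37 C; CCF4-AM substrate 2 h at room temperature. Activity is the 460/530 nm emission ratio (405 nm excitation), fitted in gain-of-signal direction versus DMSO.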

[12] = TOX21_p53_BLA_p5_viability: Viability Assessment in the Tox21 HCT-116 p53 Agonism Beta-lactamase Assay, Phase 5 (AID 2283600)
Method in brief: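 Compounds, pinned from DMSO at 217-fold dilution, were left on the cells for 16 h. The viability endpoint was ATP content measured by CellTiter-Glo luminescence, where falling signal reflects cytotoxicity.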

[13] = molecular target: Cellular tumor antigen p53 (Homo sapiens) (UniProt P04637); test: TOX21_p53_BLA_p4_ratio: Tox21 HCT-116 p53 Agonism Beta-lactamase Assay, Ratio, Phase 4 (AID 2283601)
Method in brief: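 HCT-116 p53 beta-lactamase reporter cells (4000/well) preincubated 5 h, then compound (217-fold dilution of DMSO stock) for 16 h at 37C. CCF4-AM substrate added 2 h at room temperature; 460/530 nm emission ratio fitted upward versus DMSO.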

[14] = Tanguay_ZF_120hpf_MORT_legacy: (Legacy) Oregon State University Tanguay Lab 120 Hour Post-fertilization zebrafish Assay for Mortality (AID 2283633)
Method in brief: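 Brightfield scoring of embryo death (binary) at 24 and 120 hpf; static exposure 6–120 hpf, 28C, sealed and foil-covered. Pronase-dechorionated 5D wild-type larvae, single embryo per well. DMSO 0.64% v/v; trimethyltin chloride 5uM positive control.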

[15] = ATG_XTT_Cytotoxicity: Cytotoxicity Assessment in the Attagene TRANS-FACTORIAL HepG2 Assay (AID 2283584)
Method in brief: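 XTT readout of cell number in transfected HepG2 cells, 24 h post-dosing; DMSO serves as negative control and baseline, with activity taken as loss of viability signal.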

[16] = TOX21_p53_BLA_p2_viability: Viability Assessment in the Tox21 HCT-116 p53 Agonism Beta-lactamase Assay, Phase 2 (AID 2283591);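 further: compound exposure lasted 16 h at 37 °C; actives lower the ATP signal meaning cytotoxicity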
Method in brief: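 HCT116 p53-bla cells, 4000/well, dosed after 5 h plating (217-fold dilution of DMSO stocks) and incubated 16 h at 37C. Viability taken as cellular ATP by CellTiter-Glo luminescence after 30 min RT; signal loss marks cytotoxicity.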

[17] = molecular target: Cellular tumor antigen p53 (Homo sapiens) (UniProt P04637); test: TOX21_p53_BLA_p2_ratio: Tox21 HCT-116 p53 Agonism Beta-lactamase Assay, Ratio, Phase 2 (AID 2283592)
Method in brief: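 In this cell-based reporter format, HCT116 cells were dosed with chemicals delivered from DMSO by 217-fold dilution and incubated 16 h at 37C. Emission at 460 and 530 nm after 2 h CCF4-AM loading provided the ratio, fitted upward versus DMSO.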

[18] = TOX21_p53_BLA_p3_viability: Viability Assessment in the Tox21 HCT-116 p53 Agonism Beta-lactamase Assay, Phase 3 (AID 2283593);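 further: cells exposed to compound for 16 h before reading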
Method in brief: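 HCT116 cells, 4000/well, dosed 5 h after plating by pin transfer (217-fold dilution from DMSO stock) and incubated 16 h at 37C, 5% CO2. Viability read as ATP luminescence with CellTiter-Glo after 30 min at room temperature.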

[19] = read-out: Thyroid Hormone Responsive (THRSP), THRSP (gene 7069); test: LTEA_HepaRG_THRSP: Life Technologies and Expression Analysis (LTEA) Assay for Thyroid Hormone Responsive (THRSP) using HepaRG (AID 2283536; active means hit-call score of the fitted dose curve at least 0.9, where 1 is the maximum; inactive means score below 0.9); settings: mRNA level, 48 h; actives raise or lower the signal
Method in brief: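 Differentiated HepaRG cells treated 48 h in serum-free induction medium with 8 half-log concentrations up to 100 uM (0.5% DMSO), duplicates. THRSP mRNA by TaqMan qRT-PCR normalised to ACTB, GAPDH, POLR2A; bidirectional fit versus DMSO.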

Measured: AC50

Sequence of Cellular tumor antigen p53 (Homo sapiens) (P04637 whole entry, looked up): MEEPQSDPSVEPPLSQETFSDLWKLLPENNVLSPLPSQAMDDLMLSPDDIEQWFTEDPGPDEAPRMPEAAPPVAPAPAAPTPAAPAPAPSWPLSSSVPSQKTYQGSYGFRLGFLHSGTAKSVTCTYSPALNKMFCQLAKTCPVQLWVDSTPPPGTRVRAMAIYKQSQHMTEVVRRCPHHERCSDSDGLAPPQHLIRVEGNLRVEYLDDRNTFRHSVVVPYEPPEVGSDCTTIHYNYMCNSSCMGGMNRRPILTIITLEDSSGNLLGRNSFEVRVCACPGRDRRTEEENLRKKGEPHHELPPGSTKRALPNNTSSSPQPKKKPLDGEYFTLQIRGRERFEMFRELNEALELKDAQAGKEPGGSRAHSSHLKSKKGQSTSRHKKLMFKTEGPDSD

Cc1ccc(N)cc1
not listed: [15] | [16] | [17] | [18] | [19]
inactive: all other assays above

ClC1=C(Cl)[C@]2(Cl)[C@H]3[C@H]([C@@H]4C=C[C@H]3C4)[C@@]1(Cl)C2(Cl)Cl
active: [5] 6.68 µM | [18] 46 µM
inactive: [1] | [2] | TIMP1, TIMP1 (gene 7076) | [3] | [4] | [7] | [8] | [15] | [16] | [17] | [18] | [9] | [11] | [12] | [13] | [14]

C[C@]12C=CC3=C4CCC(=O)C=C4CC[C@H]3[C@@H]1CC[C@@H]2O
active: [5] 1.01 µM | [7] 72.4 µM
inactive: [1] | [2] | TIMP1, TIMP1 (gene 7076) | [3] | [6] | [8] | [15]

O=C1CCCO1
active: [3] 77 µM | [4] 50 µM
not listed: [6] | [14] | [16] | [19]
inactive: all other assays above

ClCCOCCCl
not listed: [6] | [11] | [17] | [19]
inactive: all other assays above

c1ccc(C2CO2)cc1 (centres undefined)
not listed: TIMP1, TIMP1 (gene 7076) | [6] | [10] | [15] | [17]
inactive: all other assays above
